{"source": "PubChem BioAssay"}
{"test_system": "Plasmodium falciparum Sir2 (PF13_0152, Sir2A)", "experiment": "pfSir2 binders on small-molecule microarrays, primary screen, biochemical, small-molecule microarray, 635 nm fluorescence (AID 1098);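 note: score merges spot fluorescence intensity with its signal-to-noise ratio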", "conditions": "small-molecule microarray binding, fluorescence 635 nm; higher = more signal"}
{"smiles": "O=C(O)[C@H](Cc1ccccc1)n1cc(-c2ccccn2)nn1", "composite z-score": -0.0726}
{"smiles": "COC(=O)c1c(CC[C@@H](CO)NC(=O)N[C@H](Cn2cc(-c3ccccc3C)nn2)C(C)C)oc(C(C)=O)c1C(=O)OC", "composite z-score": 0.404}
{"smiles": "COc1ccc(NN2C(C(O)c3ccco3)C=CC3C(=O)N(C4CCCCC4)C(=O)C32)cc1", "note": "(stereo not given)", "composite z-score": 1.39}
{"smiles": "Cc1c(NC(=O)/C(C#N)=C/C=C/c2ccc(N(C)C)cc2)c(=O)n(-c2ccccc2)n1C", "composite z-score": 0.917}
{"smiles": "CN1C2C=C(CCCO)C(C3C(=O)N(C(N)=O)C(=O)C32)C1c1cccs1", "note": "(stereo not given)", "composite z-score": -0.254}
{"smiles": "CC(C)CNC(=O)[C@@]1(c2ccc([N+](=O)[O-])cc2)CC(=O)N(C2CCCCC2)[C@@H]1c1ccc(CO)cc1I", "composite z-score": 1.67}
{"smiles": "COCCOC(=O)N1C(=O)[C@@]2(c3cc(C#CC4(O)CCCCCC4)ccc31)[C@H](C(N)=O)[C@H]1C(=O)O[C@H](c3ccccc3)[C@H](c3ccccc3)N1[C@@H]2c1ccc(O)cc1", "composite z-score": 1.16}
{"smiles": "COC(=O)[C@@]1(Cc2ccccc2)[C@H]2c3cc(C(=O)N4CCCC4)n(Cc4cc(F)cc5c4OCOC5)c3C[C@H]2CN1C(=O)c1ccccc1", "composite z-score": 1.54}
{"smiles": "CCOC(=O)C[C@H]1[C@H](OC(=O)c2ccccc2-c2ccccc2)[C@@H](NC(=O)CC(C)C)c2cc(OCCCO)ccc2N1C(=O)c1ccc2ccccc2n1", "composite z-score": 0.74}
{"smiles": "C=CCN1Cc2ccccc2C[C@@]2(N=C(c3ccc(OCCCO)cc3)O[C@H]2c2ccccc2)C1=O", "composite z-score": 0.907}
{"smiles": "COCCOC(=O)N1C(=O)[C@@]2(c3cc(C#CC4(O)CCCCCC4)ccc31)[C@H](C(=O)N1CCCCCCC1)[C@H]1C(=O)O[C@H](c3ccccc3)[C@H](c3ccccc3)N1[C@@H]2c1ccc(OCCO)cc1", "composite z-score": 1.65}
{"smiles": "CN1C(=O)C2C=CC(C(O)c3c(F)cccc3Cl)N(Nc3ccccc3)C2C1=O", "note": "(stereo not given)", "composite z-score": 1.54}
{"smiles": "CCCC=C(CCC)[C@@H](NP(=O)(c1ccccc1)c1ccccc1)c1ccc(C(F)(F)F)cc1", "composite z-score": -1.78}
{"smiles": "O=C1O[C@@H](c2ccccc2)[C@@H](c2ccccc2)N2[C@@H](c3ccc(O)cc3)[C@]3(C(=O)Nc4ccc(C#CCCO)cc43)[C@@H](C(=O)NC[C@H](O)c3ccccc3)[C@H]12", "composite z-score": -0.029}
{"smiles": "CCN(CC)c1ccc(N2CC=CC34O[C@@H]5/C=C\\CCC(C)OC(=O)C5[C@H]3C(=O)N(CCO)[C@@H]4C2=O)cc1", "note": "(stereo not given in full)", "composite z-score": 0.752}
{"smiles": "Cc1ccc(S[C@]2(C(=O)NCCN3CCOCC3)CC(=O)N(Cc3ccccc3C(F)(F)F)[C@@H]2c2ccc(CO)cc2I)cc1", "composite z-score": 1.3}
{"smiles": "C=CCNC(=O)[C@@H]1[C@H]2C(=O)O[C@H](c3ccccc3)[C@H](c3ccccc3)N2[C@H](c2ccc(OCCO)cc2)[C@@]12C(=O)N(C(=O)OCCOC)c1ccc(C#CC3=CCCCC3)cc12", "composite z-score": 1.11}
{"smiles": "COC(=O)[C@@]1(Cc2ccccc2)[C@H]2c3cc(C(=O)N4CCCC4)[nH]c3C[C@H]2CN1C(=O)c1ccccc1", "composite z-score": 1.1}
{"smiles": "C=CCOC(=O)[C@@H]1[C@H]2C(=O)O[C@H](c3ccccc3)[C@H](c3ccccc3)N2[C@H](c2ccc(OCCOC(=O)[C@H]3C[C@H]4C(=O)N[C@@H](CCCC[N+](C)(C)C)C(=O)N4[C@H]3c3ccc(O)cc3)cc2)[C@@]12C(=O)Nc1ccc(I)cc12", "composite z-score": 1.6}
{"smiles": "COc1c(C)cc(-c2cc3c(c(Cc4ccccc4)n2)[Si](C(C)C)(C(C)C)OC3)cc1C", "composite z-score": 0.214}
{"smiles": "COCCOC(=O)N1C(=O)[C@@]2(c3cc(C#CC4(O)CCCCCC4)ccc31)[C@H](c1ccccc1OCCO)N1[C@H](c3ccccc3)[C@H](c3ccccc3)OC(=O)[C@H]1[C@@H]2C(N)=O", "composite z-score": 0.651}
{"smiles": "CC(C)C(O)C1C=CC2C(=O)N(C)C(=O)C2N1Nc1ccccc1", "note": "(stereo not given)", "composite z-score": 0.778}
{"smiles": "CC(=O)N1Cc2ccccc2C[C@]2(N=C(c3ccc(OCCCO)cc3)O[C@@H]2c2ccccc2)C1=O", "composite z-score": 1.55}
{"smiles": "CCOC(=O)[C@@H]1[C@@H]2C(=O)N(CC)C(=O)[C@@H]2C[C@@H]1Sc1ccccc1", "composite z-score": 0.667}
{"smiles": "O=C1OCCC=C[C@H]2OC34C=CCN(c5ccc(Cl)cc5)C(=O)[C@H]3N(CCCCCO)C(=O)[C@@H]4C12", "note": "(stereo not given in full)", "composite z-score": 1.87}
{"smiles": "COc1ccc(CCNC(=O)[C@@]2(Sc3ccc(C)cc3)CC(=O)N(Cc3cc(C(F)(F)F)cc(C(F)(F)F)c3)[C@@H]2c2ccc(CO)cc2I)cc1", "composite z-score": 1.15}
{"smiles": "COC(=O)[C@@]1(Cc2ccc(OC)cc2)[C@H]2c3cc(C(=O)N4CCCC4)n(CCc4cc5ccccc5[nH]4)c3C[C@H]2CN1C(=O)c1ccccc1", "composite z-score": 1.52}
{"smiles": "COc1ccc(NN2C(C(O)c3ccccn3)C=CC3C(=O)N(C4CCCCC4)C(=O)C32)cc1", "note": "(stereo not given)", "composite z-score": 1.31}
{"smiles": "CN(C)CCCCNC(=O)[C@H]1C[C@H]2C(=O)N[C@@H](CCCCN(C)C)C(=O)N2[C@H]1c1cccc(OCCO)c1", "composite z-score": 1.12}
{"smiles": "CC(C)(C)OC(=O)CC[C@]1(C(=O)O)N=C(c2ccc(OCCCO)cc2)O[C@H]1c1ccccc1", "composite z-score": 1.14}
{"smiles": "COCCOC(=O)N1C(=O)[C@@]2(c3cc(C#Cc4ccc(OC)cc4)ccc31)[C@H](C(=O)NC[C@H](O)c1ccccc1)[C@H]1C(=O)O[C@H](c3ccccc3)[C@H](c3ccccc3)N1[C@@H]2c1ccc(O)cc1", "composite z-score": 0.557}
{"smiles": "C[C@]1(C(=O)NC2CC2)c2ccccc2C(=O)N(Cc2ccc(OC(F)(F)F)cc2)[C@H]1c1ccc(CO)cc1", "composite z-score": -0.419}
{"smiles": "C=CC[C@@]1(C(=O)O)N=C(c2ccc(OCCCO)cc2)O[C@@H]1c1ccccc1", "composite z-score": 1.96}
{"smiles": "COC(=O)C1(Cc2ccccc2)C=C2C(=C(C(C)C)C(=O)C2C)CN1", "note": "(stereo not given)", "composite z-score": -1.21}
{"smiles": "COc1ccc(C#Cc2ccc3c(c2)[C@]2(C(=O)N3)[C@H](C(=O)N3CCc4cc(OC)c(OC)cc4C3)[C@H]3C(=O)O[C@H](c4ccccc4)[C@H](c4ccccc4)N3[C@@H]2c2ccc(O)cc2)cc1", "composite z-score": 0.822}
